Molecules are shown by their SMILES. Hit rate of the full screen: of about 360,000 compounds, about 2,100 (0.58%) were called active. This is one part of a sample in which actives are shown more often than they occur. Cut-off read from the data, not from the text of the source: active = inhibition above about 36%; inactive = the rest.

In this assay the target is NEDD8-conjugating enzyme Ubc12 (Homo sapiens) + NEDD8-activating enzyme E1 regulatory subunit (Homo sapiens) (UniProt P61081+Q13564). Kind of assay: NEDD8 transfer onto cullin, blockade – biochemical, TR-FRET, uHTS, NAE and Ubc12, primary screen (AID 651699). The following applies: TR-FRET cullin neddylation, at 25 µM, active compounds read high.
NEDD8-conjugating enzyme Ubc12 (Homo sapiens) + NEDD8-activating enzyme E1 regulatory subunit (Homo sapiens), sequence (P61081 whole entry, looked up): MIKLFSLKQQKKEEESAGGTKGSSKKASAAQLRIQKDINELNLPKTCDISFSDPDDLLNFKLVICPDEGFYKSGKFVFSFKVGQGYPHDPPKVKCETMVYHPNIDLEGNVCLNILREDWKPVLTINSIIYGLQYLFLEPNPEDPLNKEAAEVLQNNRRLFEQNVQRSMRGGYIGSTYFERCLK
NEDD8-conjugating enzyme Ubc12 (Homo sapiens) + NEDD8-activating enzyme E1 regulatory subunit (Homo sapiens), sequence (Q13564 whole entry, looked up): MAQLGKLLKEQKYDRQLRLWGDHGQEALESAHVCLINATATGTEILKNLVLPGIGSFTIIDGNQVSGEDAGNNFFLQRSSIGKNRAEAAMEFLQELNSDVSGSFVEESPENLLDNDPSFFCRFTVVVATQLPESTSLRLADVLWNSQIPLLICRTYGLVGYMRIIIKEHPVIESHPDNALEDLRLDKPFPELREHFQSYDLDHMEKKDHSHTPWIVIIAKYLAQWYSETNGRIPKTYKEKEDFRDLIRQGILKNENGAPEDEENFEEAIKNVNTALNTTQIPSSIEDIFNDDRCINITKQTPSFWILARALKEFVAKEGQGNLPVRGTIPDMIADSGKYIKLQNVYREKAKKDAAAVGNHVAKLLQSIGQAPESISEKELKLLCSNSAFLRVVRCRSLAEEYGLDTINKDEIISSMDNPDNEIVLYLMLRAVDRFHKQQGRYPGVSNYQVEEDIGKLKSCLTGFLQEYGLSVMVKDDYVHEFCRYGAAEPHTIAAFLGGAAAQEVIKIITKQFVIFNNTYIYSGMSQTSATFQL
As to `N#Cc1ccc(S(=O)(=O)NCC(=O)OCC(=O)NCCc2ccccc2)cc1`, the inhibition is -11.3% (inactive).
Consider `CC1(C)S[C@@H]2[C@H](NC(=O)COc3ccccc3)C(=O)N2C1C(=O)OCc1ccccc1` (stereo partly drawn), for which the inhibition was 3.84% (inactive).
Regarding `Oc1cccc(C2c3[nH]c4ccccc4c3CCN2Cc2cnn(-c3ccccc3)c2)c1` (stereo not drawn), the inhibition was 25.4% (inactive).
Regarding `O=S(=O)(NCCCN1CCOCC1)c1ccc(F)c(Cl)c1`, the inhibition is -7.79% (inactive).
`Cc1ccnc(NC(=O)C(C)N2C(=O)c3ccccc3C2=O)c1` (stereo not drawn): the inhibition is 9.23% (inactive).
As for `Cc1cc(C)cc(NC(=S)NCCCN2CCOCC2)c1`, the figure is 0.98% (inactive); as for `O=C(NC1CC1)C(Cc1ccccc1)NS(=O)(=O)c1ccccc1F` (stereo not drawn), -5.68% (inactive).
For the molecule `CC(C)=CCc1ccc(O)c(=O)cc1C(C)C`, the inhibition is 1.77% (inactive).
On to `CCOc1cc(/C=N/NC(=O)c2ccncc2)cc(Br)c1O`, for which the inhibition was -8.9% (inactive).
Then `Cc1cc(N)n2nc(-c3ccc(C(C)(C)C)cc3)cc2n1`, with 40.5% (active); and `Cc1ccc(C(=O)NNC(=O)OC(C)(C)C)c(Cl)c1`, with -8.95% (inactive).
Then `Cc1cc(C)c2cc(CN(Cc3cccs3)Cc3nnnn3CC3CCCO3)c(=O)[nH]c2c1` (stereo not drawn), with -8.71% (inactive); and `CN(C)c1ccc2c(=O)[nH][nH]c(=O)c2c1`, with 33.3% (inactive); and `Cc1cc2cc(CN(Cc3cccs3)Cc3nnnn3CC3CCCO3)c(=O)[nH]c2cc1C` (stereo not drawn), with 4.8% (inactive).
Then `COc1ccc(Cl)cc1NC(=O)CN(C)C(=O)c1ccc2n[nH]nc2c1`, with 7.09% (inactive); and `Clc1cccc(Cc2c(-c3cccc(Cl)c3)nc3ccc(Cl)cn23)c1`, with -36.7% (inactive).
Regarding `CC(C)C[C@H]1CNC(=O)C(=O)N1C[C@@H]1CCCN1C[C@H](Cc1ccccc1)N1C[C@H](CC(C)C)N(CC2CCCCCC2)C(=O)C1=O`, the inhibition was 7.12% (inactive).
Then `COc1cccc(NC(=O)CN(C)C(=O)c2cc(Cl)nc3ccccc23)c1`, with -0.49% (inactive); and `COc1ccc(CNC(=O)CN(c2ccc(OC)c(Cl)c2)S(=O)(=O)c2ccc(C)cc2)cc1`, with 8.36% (inactive).
On to `COc1ccc(CCNC(=O)CCCCCNC(=O)N2CCn3c2nc2ccccc23)cc1OC`, for which the inhibition was 7.99% (inactive).
As for `Cc1nc2ccc(S(=O)(=O)NC(C(=O)N3CCCCCC3)C(C)C)cc2s1` (stereo not drawn), the inhibition is 1.31% (inactive).
Then `CC(=O)c1ccc(Nc2nc(C(N)c3ccccc3)cs2)cc1` (stereo not drawn), with 41.1% (active); and `Cc1ccc(-n2nc3c(c2NC(=O)c2ccc4c(c2)OCO4)CSC3)c(C)c1`, with 18.4% (inactive).
Then `CC1(C(=O)NS(=O)(=O)c2ccc(C#N)cc2)CCN1C(=O)CC1CCCC1` (stereo not drawn), with -3.86% (inactive); and `CC(Sc1ncnc2c1cnn2-c1ccccc1)C(=O)Nc1ccc(N2CCOCC2)cc1` (stereo not drawn), with 3.26% (inactive).
As to `C=CCNC(=O)C1CC=CCC1C(=O)O` (stereo not drawn), the inhibition was 4.38% (inactive).
As to `c1ccc(-c2[nH]ncc2-c2nc3ccccc3[nH]2)cc1`, the inhibition is 44.3% (active).
Then `CC(Sc1nc2c([nH]c3ccccc32)c(=O)n1C)c1ccccc1` (stereo not drawn), with -4.19% (inactive); and `COCCn1nnnc1C(c1cc2ccc(OC)cc2[nH]c1=O)N1CCc2ccccc2C1` (stereo not drawn), with -11.9% (inactive).
For the molecule `COc1cc(NS(=O)(=O)c2ccc3ccccc3c2)c2ncccc2c1`, the inhibition was 50.3% (active).
As for `CC(=O)Cc1nsc(NC(=O)c2ccc(Cl)cc2Cl)n1`, the figure is 12.4% (inactive); as for `Cc1ccc(NC(=O)COc2ccc(/C=N\NC(=O)c3cccnc3)cc2)cc1C`, 56% (active).
As for `CC(=O)N(c1ccc2oc(=O)sc2c1)S(=O)(=O)c1ccc(C)cc1`, the figure is 0.47% (inactive); as for `Cc1ccc(S(=O)(=O)NNC(=O)Nc2cccc3ccccc23)cc1`, -0.11% (inactive).
On to `Cc1c(Cl)cccc1NC(=O)[C@@]1(CC(=O)O)CC(/C=C/c2ccccc2)=NO1`, for which the inhibition is -0.33% (inactive).
Regarding `CCN(CC)c1ccc(/C=N/Nc2nc(C)cc(=O)[nH]2)cc1`, the inhibition is 42% (active).
Then `CC(=O)OCC(C)n1c(=O)c2ccccc2n1C(C)=O` (stereo not drawn), with 16.7% (inactive); and `CCOc1ccc(NC(=O)C2CCCN(C(=O)Nc3ccccc3)C2)cc1` (stereo not drawn), with -6.95% (inactive); and `COc1ccc(OC)c(NC(=O)CSc2nc(N)c(-c3ccccc3)c(=O)[nH]2)c1`, with 26.4% (inactive).
Then `CCCCCn1c(=O)c(C(=O)OCC)c(Cl)c2ccccc21`, with 4.01% (inactive); and `O=c1c2c(nc3cc(-c4cccc(Cl)c4)[nH]n13)CCCC2`, with 40.3% (active); and `Cc1ccc(-n2c(SCC(=O)Nc3ncc(Cl)cc3Cl)nc3ccccc32)cc1`, with 3.23% (inactive).
Then `COCCn1c(C)cc(C(=O)COC(=O)/C=C/c2cccc(OC)c2)c1C`, with 12.7% (inactive).
With `CC(C)(C)OC(=O)NNc1c2ccccc2nc2ccccc12`, the inhibition is 48% (active).
As for `COc1cc2cc(C(=O)N/N=C/c3cccc(OC)c3OC)[nH]c2cc1OC`, the figure is 40.2% (active); as for `CNC(=S)NNC(=O)c1oc2nc(-c3ccccc3)cc(-c3ccco3)c2c1N`, 29.8% (inactive); as for `CCN(C[C@H]1N[C@@](CC)(C(=O)OC)[C@H]2C(=O)N(Cc3ccccc3)C(=O)[C@@H]12)S(=O)(=O)c1ccc(C(F)(F)F)cc1`, 2.27% (inactive).
As for `COc1ccccc1-c1cc(NC(C)=O)c2ncc(-c3ccc(F)cc3)n2c1`, the figure is 38.6% (inactive).
As for `CC(=O)NCCc1ccc(S(=O)(=O)Nc2ccc(C)c(S(=O)(=O)N3CCOCC3)c2)cc1`, the figure is 0.16% (inactive); as for `O=C(NCc1cccc(Cl)c1)C1CCN(c2nnc(N3CCCC3=O)s2)CC1`, 9.68% (inactive).
Consider `COc1ccc2c(c1)C(C)=CC(C)(C)N2C(=O)Nc1ccccc1`, for which the inhibition is 41.3% (active).
In the case of `C=CCn1c(SCc2nnc(-c3ccccc3)o2)nnc1C(O)c1ccccc1` (stereo not drawn), the inhibition is 5.64% (inactive).
Consider `COc1ccc(C2OC(=O)CC2C(=O)NC(C)C)cc1` (stereo not drawn), for which the inhibition is 4.68% (inactive).
Then `Nc1nnnn1CC(=O)N/N=C/c1ccc(-c2cccc(Cl)c2)o1`, with 49.1% (active); and `CC1CCCCC1NC(=O)Cn1cnc2c1c(=O)n(C)c(=O)n2C` (stereo not drawn), with 5.44% (inactive).
Then `O=C(NNC(=O)C1C2CCC(C2)C1C(=O)O)c1ccc(Cl)cc1` (stereo not drawn), with 2.72% (inactive); and `O=C(NCC1CCCO1)c1cc2c([nH]c3ccccc32)c(-c2ccc(F)cc2)n1` (stereo not drawn), with 21% (inactive); and `CCNC(=O)CN(c1ccc(C)cc1)S(=O)(=O)c1ccc(SC)cc1`, with -3.17% (inactive).
Then `Cc1ccc2cc(C#N)c(NCCNC(=S)NCCCN3CCOCC3)nc2c1`, with 50.7% (active).
In the case of `CCN(c1ccccc1)S(=O)(=O)c1ccc(OCC(=O)N2CCCC2)cc1`, the inhibition was -24.7% (inactive).
As for `Cc1nc2sc(C(=O)c3ccccc3)c(N)c2c2c1CCCC2`, the figure is 47.1% (active); as for `O=C1c2ccccc2S(=O)(=O)c2cc(N3CCN(c4ccccn4)CC3)ccc21`, -31.5% (inactive); as for `COc1cc(NC(=O)CCNC(=O)Cn2ccc3ccccc3c2=O)cc(OC)c1OC`, 5.61% (inactive).
For the molecule `COc1ccc(N(CC(=O)N/N=C/c2cccs2)S(=O)(=O)c2ccc(OC)c(OC)c2)cc1`, the inhibition is -15.8% (inactive).
Then `Cc1ccc(C)c(NC(=O)NNC(=O)c2ccc3ccccc3c2O)c1`, with 41.2% (active); and `O=C(Nc1c(-c2ccccc2)nc2c(Br)cc(Br)cn12)c1ccco1`, with -168% (inactive); and `CN(C)CCN=c1cc(-c2ccccc2)oc2ccc(Cl)cc12`, with -18.1% (inactive).
`CCCNC(=O)CCn1nc(-c2ccccc2)c2ccccc2c1=O`: the inhibition was -0.32% (inactive).
As for `CSc1nc2nc3c(c(=O)n2[nH]1)CCC3`, the figure is -7.01% (inactive).
As to `CN(CC(=O)Nc1cccc(F)c1)C(=O)C1CC(=O)N(CCc2ccccc2)C1` (stereo not drawn), the inhibition is -1.18% (inactive).
As for `Cc1noc(C)c1COc1cccc(C(=O)Nc2cccnc2)c1`, the figure is -1.48% (inactive); as for `CCOC(=O)c1cc(C(C)C)sc1NC(=O)COC(=O)c1nccnc1N`, 45.2% (active).
Then `CCCN(c1ccc(C(C)C)cc1)S(=O)(=O)c1c(C)[nH]c(=O)[nH]c1=O`, with -4.15% (inactive); and `O=C(Cn1nnc(-c2ccccc2)n1)N/N=C/c1ccc(-c2ccc(Cl)cc2)o1`, with 28.8% (inactive); and `NC(=O)C1(C(N)=O)OC1c1ccc(Cl)cc1Cl` (stereo not drawn), with -3.19% (inactive).
As for `S=c1[nH]nc(/C=C/c2ccccc2)o1`, the figure is 40.5% (active); as for `CCOc1ccc(N(C(=O)c2snc(C(N)=O)c2N)C(C(=O)NCC2CCCO2)c2c[nH]c3ccccc23)cc1` (stereo not drawn), 7.52% (inactive); as for `COc1ccc(NC(=O)CCC(=O)N2CCN(S(=O)(=O)c3ccc(C)cc3)CC2)c(OC)c1`, 2.78% (inactive).
As for `CCN(CC)c1ccc(/C=N/NC(=O)CNC(=O)c2cccs2)cc1`, the inhibition is 55.1% (active).
Then `Fc1ccccc1/C=N/Nc1cc(N2CCCCC2)ncn1`, with 9.65% (inactive).
As for `CCOC(=O)C1=C(N)N2C(=O)C(C)SC2=C(C(=O)OCC)C1c1cc(OC)c(OC)c(OC)c1` (stereo not drawn), the figure is -1.53% (inactive); as for `Cc1ccc(C2CC(c3cccc(NS(C)(=O)=O)c3)=NN2S(C)(=O)=O)cc1` (stereo not drawn), 7.24% (inactive); as for `COc1ccc(N2C(=O)CC(Sc3n[nH]c(-c4ccc(C)cc4)n3)C2=O)cc1` (stereo not drawn), 0.38% (inactive).
Then `O=C(C[C@@H]1C/C=C\CCC(=O)OC[C@@H]2CCCN2C1=O)NCCO`, with -13.4% (inactive); and `CCOc1ccc(NC(=O)CN(C)C(=O)Cc2sc(C)nc2-c2ccc(F)cc2)cc1OCC`, with -1.44% (inactive); and `COCCNC(=O)Nc1ccc2nc(-c3ccco3)c(-c3ccco3)nc2c1`, with 49.3% (active).
`COc1cc2c(cc1CNC[C@H]1O[C@@H](n3cnc(C(N)=O)n3)[C@H](O)[C@@H]1O)OCO2`: the inhibition is 0.3% (inactive).
As for `COCCCNc1nc2ccccc2nc1NS(=O)(=O)c1ccc(F)cc1`, the figure is 37.4% (active).
As for `O=C(CCc1nnc(Cc2ccc3c(c2)OCO3)o1)NCCc1ccccc1Cl`, the figure is -1.6% (inactive); as for `CC(C)CC1(C)NC(=O)N(CC(=O)Nc2ccc3c(c2)OCCO3)C1=O` (stereo not drawn), -8.52% (inactive).
`C=CCNC(=O)c1ccc2c3n(nc2c1)-c1ccc(C)cc1CO3`: the inhibition was 49.5% (active).
Then `COc1cccc(NC(=O)c2nn(-c3ccc(OC)cc3OC)c(=O)c3ccccc23)c1`, with -9.58% (inactive); and `CC1(C)C2CC=C(/C=N/NC(=O)C3CC3)C1C2` (stereo not drawn), with -0.11% (inactive).
